Assay results as given in PubChem BioAssay (NCI).
The panel holds about 83,000 compounds, 20% with a hit somewhere; the sample as a whole holds those more often.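 Activity criterion: percent growth below 10, measured after cells in 96-well plates were exposed to a single compound concentration for 48 hours.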 Active and inactive are the calls of the source.

tested on: SK-MEL-2 melanoma; test: NCI-60 one-dose screen, 48 h (100 = growth as untreated, 0 = no growth, -100 = all killed); details: 10 µM unless noted

| Compound | growth |
| --- | --- |
| CCOC(=O)[C@@H](C)C[C@H](Cc1ccccc1)NC(=O)c1csc([C@@H](C[C@H](C(C)C)N(C)C(=O)[C@H](CC)NC(=O)[C@H]2CCCCN2C)OC(C)=O)n1 | 26.8% (inactive) |
| CCN(CCO)C(Cc1ccccc1)c1ccccc1 (configuration not stated) | 105% (inactive) |
| C1CCC([PH+](C2CCCCC2)C2CCCCC2[PH+](C2CCCCC2)C2CCCCC2)CC1.O=C(C1[CH-]CCCC1)C1CCCC[N-]1.[Au] (configuration not stated) | -52.6% (active) |
| Cn1cc(-c2csc(-c3cn(CCN4CCOCC4)c4ccc(F)cc34)n2)c2cccnc21 | 15.8% (inactive) |
| O=[N+]([O-])c1cc(I)cc([N+](=O)[O-])c1 | 96.8% (inactive) |
| O=[N+]([O-])CC(O)C(Cl)(Cl)Cl (configuration not stated) | 150% (inactive) |
| N#C[S-].[Au+].c1ccc(CN2[CH-]N(Cc3ccccc3)C(c3ccccc3)=C2c2ccccc2)cc1 | -1.84% (active) |
| CC[C@H](NC(=O)[C@H]1CCCCN1C)C(=O)N(C)[C@H](C[C@@H](OC(C)=O)c1nc(C(=O)N[C@@H](Cc2ccccc2)C[C@H](C)C(=O)O)cs1)C(C)C | 36.8% (inactive) |
| CC(=O)O[C@H](C[C@H](C(C)C)N(C)C(=O)[C@@H](NC(=O)[C@H]1CCCCN1C)C(C)C)c1cccc(C(=O)N[C@@H](Cc2ccccc2)C[C@H](C)C(=O)O)n1 | 30.4% (inactive) |
| [Cl][Hg][c]1cc[c]([Hg][Cl])o1 | 57.9% (inactive) |
| Clc1ccc(N2COOC3(OOC2)C2CC4CC(C2)CC3C4)cc1 | 87.4% (inactive) |
| COC(=O)[C@@H](C)C[C@H](Cc1ccccc1)NC(=O)c1nc([C@@H](C[C@H](C(C)C)N(C)C(=O)[C@@H](NC(=O)[C@H]2CCCCN2C)C(C)C)OC(C)=O)sc1C | 26.5% (inactive) |
| CC(C)(N)Cc1ccccc1 | 108% (inactive) |
| CC1=C(CCCOC(=O)CN)C2=C(C)C3(CC3)[C@@](C)(O)C(=O)C2=C1 | 102% (inactive) |
| COC(=O)[C@@H](C)C[C@H](Cc1ccccc1)NC(=O)c1csc(CC[C@H](C(C)C)N(C)C(=O)[C@@H](NC(=O)[C@H]2CCCCN2C)C(C)C)n1 | 35.7% (inactive) |
| COC(=O)[C@H](C[C@H](Cc1ccccc1)NC(=O)c1csc([C@@H](C[C@H](C(C)C)N(C)C(=O)[C@@H](NC(=O)[C@H]2CCCCN2C)C(C)C)OC(C)=O)n1)NC(=O)OCc1ccccc1 | 5.82% [8.5 µM] (active) |
| [Au+].[N-]=C=O.c1ccc(CN2[CH-]N(Cc3ccccc3)C(c3ccccc3)=C2c2ccccc2)cc1 | 84.5% (inactive) |
| CNCc1cccnc1 | 112% (inactive) |
| CC(=O)O[C@H](C[C@H](C(C)C)N(C)C(=O)[C@@H](NC(=O)[C@H]1CCCCN1C)C(C)(C)C)c1nc(C(=O)N[C@@H](Cc2ccccc2)C[C@H](C)C(=O)O)cs1 | 21.8% (inactive) |

| Compound | growth |
| --- | --- |
| C[C@@H]1O[C@@H](O[C@H]2C[C@@H](O)[C@]3(CO)C4C(CC[C@]3(O)C2)[C@@]2(O)CC[C@H](C3=CC(=O)OC3)[C@@]2(C)C[C@H]4O)[C@H](O)[C@H](O)[C@H]1O (some centres not stated) | -59.9% (active) |
| Nc1ccc(Cl)cc1 | 95.7% (inactive) |
| Fc1cccc(NCOOC2(OOCNc3cccc(F)c3)CCCCC2)c1 | 91.7% (inactive) |
| COC(=O)[C@@H](NC(=O)c1cn(CCC2CCCCC2)c2ccccc12)C(C)(C)C | 78.1% (inactive) |
| CCOc1ccccc1C(=O)OCC(Cl)(Cl)Cl | 116% (inactive) |
| CCOP(=O)(Cc1ccc(C#N)cc1)OCC | 92.3% (inactive) |
| N#CCCNc1ccccc1 | 112% (inactive) |
| C[C@]12CC[C@H]3[C@@H](CC[C@]4(O)C[C@@H](O[C@@H]5O[C@H](CO)[C@@H](O[C@@H]6OC[C@@H](O)[C@H](O)[C@H]6O)[C@H](O)[C@H]5O)CC[C@]34C=O)[C@@]1(O)CC[C@@H]2C1=CC(=O)OC1 | -32.6% (active) |
| O=P(N1CC1)(N1CC1)N1CCc2ccccc21 | 121% (inactive) |
| COc1cc([C@@H]2c3cc4c(cc3[C@H](OC(C)=O)[C@H]3COC(=O)[C@H]23)OCO4)cc(OC)c1OC | 33.2% (inactive) |
| COC(=O)[C@@H](C)C[C@H](Cc1ccc(F)cc1)NC(=O)c1csc([C@@H](C[C@H](C(C)C)N(C)C(=O)[C@@H](NC(=O)[C@H]2CCCCN2C)C(C)C)OC(C)=O)n1 | 37.7% (inactive) |
| N#C[Se]CCN1C(=O)c2ccccc2C1=O | 43.7% (inactive) |
| O=[N+]([O-])c1c(Br)sc(Br)c1[N+](=O)[O-] | -20.9% (active) |
| CN1C(=O)C(=Cc2cn(CCCCCCn3c4ccccc4c(=O)c4ccccc43)c3ccccc23)C(=O)N(C)C1=O | 92.8% (inactive) |
| CCCCCCCC[n+]1ccc2ccccc2c1 | 24.5% (inactive) |
| COC(=O)C12CC(NC(=O)c3csc([C@@H](C[C@H](C(C)C)N(C)C(=O)[C@@H](NC(=O)[C@H]4CCCCN4C)C4CC4)OC(C)=O)n3)(C1)C2 | 34.7% (inactive) |
| Cn1cc(-c2csc(-c3cn(CCCCN4CCCCC4)c4ccccc34)n2)c2cccnc21 | 37.9% (inactive) |
| CC1(C)N=C(N)N=C(N)N1c1ccc(CCC(=O)Nc2ccc(S(=O)(=O)F)cc2)c(Cl)c1 | 48.5% (inactive) |
